Measurements reported in the supplement of paper PMC12532568.
Counter-ions that a name gives are not always drawn.

System: Danio rerio larvae Tg(actc1b:ZsGreen-LC3), 3 dpf
Test: LC3 puncta relative area vs vehicle, with NH4Cl (autophagic flux) (log2 fold change); higher = more autophagy
Conditions: 10 µM; treatment time 16 h; NH4Cl: + 100 mM, 4 h
Method: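 Transgenic Tg(actc1b:ZsGreen-map1lc3) zebrafish larvae (2 dpf) were treated for 16 h with Tocris library compounds at 10 µM (n = 12 larvae per compound). Skeletal-muscle LC3 puncta area relative to body area was measured by high-content confocal imaging before and after 4 h of 100 mM NH4Cl (autophagic flux), normalised to vehicle (DMSO), and reported as log2 fold change.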

| SMILES | LC3 puncta (log2) |
| --- | --- |
| COc1ccccc1N1CCN(CCCCN2C(=O)c3ccccc3C2=O)CC1 [NAN-190 hydrobromide] | 0.496 |
| O=C(O)c1cccnc1C(=O)O [Quinolinic acid] | 0.453 |
| CN(C)CCCn1cc(C2=C(c3c[nH]c4ccccc34)C(=O)NC2=O)c2ccccc21 | 0.575 |
| CCN(CC)CCOC(=O)C1(c2ccc([N+](=O)[O-])cc2)CCCC1 [Nitrocaramiphen hydrochloride] | 0.825 |
| O=C(O)c1cc(=O)c2c(Cl)cc(Cl)cc2[nH]1 [5,7-Dichlorokynurenic acid] | 0.00257 |
| O=c1nc2ccccc2c2n1CC(CN1CCN(c3ccccc3)CC1)N2 (stereo not given) | 0.259 |
| CC(=O)N1CCN(C)CC1 [1-Acetyl-4-methylpiperazine hydrochloride] | 0.372 |
| Clc1cccc(Nc2nnc(-c3ccccc3)c3ccccc23)c1 | 0.446 |
| CC(=O)NCC(=O)N[C@H](CCC(=O)O)C(=O)O [N-Acetylglycyl-D-glutamic acid] | 0.237 |
| CCN(CC)CCOCCOC(=O)C1(c2ccccc2)CCCC1 [Carbetapentane citrate] | 0.392 |
| CCc1nc(N)nc(N)c1-c1ccc(Cl)cc1 [Pyrimethamine] | 0.578 |
| NCC(O)(CS(=O)(=O)O)c1ccc(Cl)cc1 (stereo not given) [2-Hydroxysaclofen] | 0.449 |
| NC(C(=O)O)c1cc(O)cc(O)c1 (racemic) | 0.022 |
| O=C1CC2(CCCC2)CC(=O)N1CCCCNCC1COc2ccccc2O1 (stereo not given) | -0.368 |
| NC(=O)c1cccc(N)c1 [3-Aminobenzamide] | 0.645 |
| CN(C)CCCCSC(=N)N | 0.383 |
| S=C(S)N1CCCC1 [Pyrrolidinedithiocarbamate ammonium] | 0.71 |
| N[C@H](C(=O)O)c1ccc(O)c(C(=O)O)c1 [(S)-3-Carboxy-4-hydroxyphenylglycine] | 0.54 |
| O=C(OCCN1CCOCC1)C1(c2ccccc2)CCCCC1 [PRE-084 hydrochloride] | 0.339 |
| COc1ccccc1N1CCN(CC(O)COc2cccc3ccccc23)CC1 (stereo not given) [Naftopidil dihydrochloride] | 0.195 |

| SMILES | LC3 puncta (log2) |
| --- | --- |
| CC(Cc1ccc(O)c(O)c1)(NN)C(=O)O [(S)-(-)-Carbidopa] | 0.219 |
| O=S(=O)(c1cccc2cnccc12)N1CCCNCC1 [Fasudil hydrochloride] | 0.726 |
| O=[N+]([O-])c1cccc2cn[nH]c12 [7-Nitroindazole] | 0.507 |
| C=C1C(=O)O[C@H]2[C@H]1CC/C(C)=C/CC[C@@]1(C)O[C@@H]21 [Parthenolide] | 0.46 |
| N[C@@H](C(=O)O)c1ccc(O)c(C(=O)O)c1 [(R)-3-Carboxy-4-hydroxyphenylglycine] | 0.421 |
| c1ccc(CN(CC2=NCCN2)c2ccccc2)cc1 [Antazoline hydrochloride] | 0.684 |
| CC(C)NCC(O)c1ccc2ccccc2c1 (stereo not given) [Pronethalol hydrochloride] | 0.862 |
| NC(N)=NC(N)=Nc1cccc(Cl)c1 [m-Chlorophenylbiguanide hydrochloride] | 0.782 |
| CCCCCCN(CCCCCC)C(=O)Cc1c(-c2ccc(F)cc2)[nH]c2ccccc12 | 0.295 |
| CC1=C(/C=C/C(C)=C/C=C/C(C)=C/C(=O)O)C(C)(C)CCC1 [Retinoic acid] | 1.64 |
| COC(=O)C1=C(C)NC(C)=C(C(=O)OCCSc2ccccc2)C1C (stereo not given) | 0.664 |
| O=S(=O)(c1cccc2c(Cl)cccc12)N1CCCNCC1 [ML 9 hydrochloride] | 0.383 |
| O=C(NCCN1CCCCC1)c1ccc(I)cc1 [N-[2-(Piperidinylamino)ethyl]-4-iodobenzamide] | 0.448 |
| Cc1noc(NS(=O)(=O)c2ccc(N)cc2)c1C [Sulfisoxazole] | 0.483 |
| c1ccc2oc(C3=NCCN3)cc2c1 [2-BFI hydrochloride] | -0.32 |
| O=C(O)CC/C=C\C[C@H]1CO[C@@H](c2ccccc2Cl)O[C@H]1c1ccccc1O | -0.012 |
| c1ccc(CN2CCC3(CCc4ccccc43)CC2)cc1 [L-693,403 maleate] | 0.655 |
| CCC(C)N(C)C(=O)c1cc2ccccc2c(-c2ccccc2Cl)n1 (stereo not given) | 0.363 |
| CC(C)NCC(O)COc1cccc2ccccc12 (stereo not given) [Propranolol hydrochloride] | 1.08 |
| COC(=O)/C=C/c1cc(O)ccc1O [Methyl 2,5-dihydroxycinnamate] | 0.332 |
